Fold change data for 66 compounds are collected here from PubChem BioAssay AID1239 (SRMLSC, 2008).

Each structure is given as a SMILES string. The whole screen tested about 190,000 compounds, of which about 3,100 (1.6%) were called active. This excerpt belongs to a sample that is enriched for actives. Unmarked numbers belong to inactive results. Cut-off read from the data, not from the text of the source: active = fold change above about 3.3; inconclusive = no clear call, values can overlap the other calls; inactive = below that.

The test is described as follows: activators of NF-kB expression in neurons, primary screen, cell-based, HTS (AID 1239). The following applies: human neuronal cells, NF-kB reporter expression; at 12.5 µM; stronger effect = higher value.
Turning to `CCOc1cccc(/C=N/N2C(=O)CSC2=S)c1O`, the fold change is 1.38.
Take `CCOC(=O)/C(C#N)=C/c1ccc(N2CCCCC2)cc1`: the fold change is 3.43 (active).
Then `CSc1ccccc1C(=O)NCc1ccccc1`, with 1.09.
With `O=C(O)Cc1sc(-c2ccccc2)nc1-c1cccs1`, the fold change is 1.28.
Consider `COc1cc(/C=N/O)ccc1OCc1ccc([N+](=O)[O-])cc1`, for which the fold change was 6.35 (active).
Then `CCN(CC(=O)NCc1cccs1)C(=O)c1ccccc1F`, with 1.01; and `O=C(Nc1ccccc1)c1cc2ccccc2[nH]1`, with 3.43 (active).
For `Cc1cccc(NC(=O)c2cc([N+](=O)[O-])ccc2N2CCN(C)CC2)c1`, the fold change was 0.95.
For `N#CC1=C(N)Oc2[nH]c(=S)[nH]c(=O)c2C12C(=O)Nc1ccccc12` (stereo unspecified), the fold change is 1.09.
Consider `Cn1cc([N+](=O)[O-])c(C(=O)Nc2cnn(Cc3ccc(F)cc3)c2)n1`, for which the fold change is 0.64.
Then `Clc1ccc(Nc2nc(-c3cccs3)cs2)nc1`, with 12.4 (active).
Then `O=C(Nc1cccc(-c2nc3ncccc3o2)c1)c1ccco1`, with 0.74.
Then `CC(=O)c1ccc(N=C2SCCCN2C(=O)C2CCCCC2)cc1`, with 1.75; and `COCCNc1nc2nonc2nc1N1CCCC1c1nccs1` (stereo unspecified), with 1.05; and `COC(=O)c1ccc(CN2CCC(CO)(Cc3ccc(OC)cc3)CC2)cc1`, with 1.33.
For `COc1cc(SC)ccc1C(=O)NCCOc1ccccc1Cl`, the fold change was 5.99 (active).
Then `CC(C(=O)NCC1CCCCC1)N(C)Cc1cccc(Cl)c1` (stereo unspecified), with 1.18; and `CCOC(=O)c1c(NC(=O)C2CC=CCC2C(=O)O)sc(C)c1CC` (stereo unspecified), with 0.88; and `Cc1noc(C)c1/C=N/Nc1ccc2ccccc2n1`, with 4.12 (active).
Consider `CC(=O)Nc1ccc(NC(=O)C(C)n2c3ccccc3c3nc(=O)cc(C)n32)cc1` (stereo unspecified), for which the fold change is 1.25.
As for `CCc1c(C)sc(NC(=O)/C=C/c2ccc3c(c2)OCO3)c1C(=O)OC`, the fold change was 1.05.
On to `CN(NC(=O)c1ccccc1)c1nc2ccccc2nc1C(F)(F)F`, for which the fold change is 1.32.
On to `COc1ccc(-c2[nH]ncc2CN(C)Cc2cc(C)[nH]n2)c(F)c1`, for which the fold change was 0.97.
For the compound `CSCC(=O)N1CCCC(C(=O)c2cc(F)ccc2F)C1` (stereo unspecified), the fold change was 1.18.
Then `CCCOc1ccc(C(=O)NCCc2ccccc2)cc1`, with 6.46 (active).
Then `O=C(CSc1ccsc1[N+](=O)[O-])N1CCCCC1`, with 1.39; and `Cc1ccc(NC(=O)c2cc(-c3ccc(C)o3)nc3ccccc23)nc1`, with 0.88; and `O=C(Nc1cccc(Cl)c1N1CCOCC1)c1ccc2c(c1)OCCO2`, with 0.72.
For `Cc1csc(NC(=S)Nc2cccc(Cl)c2)n1`, the fold change is 3.32 (active).
Then `CCc1nnc(NC(=O)CCCSc2nc3ccccc3[nH]2)s1`, with 1.01; and `CN(c1nc2ccccc2n2c(-c3ccco3)nnc12)S(=O)(=O)c1ccccc1`, with 0.98.
In the case of `COc1ccc(Cl)cc1C(=O)NCC#N`, the fold change is 0.94.
Then `CC(=O)Nc1ccc(NC(=O)CN2CCCC(C)C2)c(Cl)c1` (stereo unspecified), with 4.21 (active).
Consider `O=C(O)Cc1sc(-c2ccc(C(=O)O)cc2)nc1-c1ccccc1`, for which the fold change is 1.21.
With `Cc1ccc(C(=O)N/C(=C\c2cccs2)C(=O)NCCc2ccccn2)cc1C`, the fold change is 1.8.
Consider `O=C(O)c1ccc(N/N=C/c2cn(-c3ccccc3)nc2-c2cccs2)cc1`, for which the fold change was 6.86 (active).
For `Cn1cnnc1Sc1ccc(CN2CCN(C3CCCC3)C(CCO)C2)o1` (stereo unspecified), the fold change is 1.08.
`CC(O)CNCCOc1cccc(Oc2ccccc2)c1` (stereo unspecified): the fold change is 1.14.
`COc1ccc(NC(=O)Nc2ccc3nc(C)c(C)nc3c2)cc1`: the fold change was 0.77.
Then `Cn1cc(-c2ccccc2)cc(C#N)c1=O`, with 1.11; and `COc1ccc(-c2nnc3ccc(SCc4ccccc4)nn23)cc1`, with 0.97.
Turning to `CC(C)(C)OC(=O)N/N=C/c1cn(-c2ccccc2)nc1-c1cccnc1`, the fold change was 0.46.
Regarding `O=C(CN1CCC(O)(c2ccccc2)CC1)Nc1ccc2c(c1)OCCO2`, the fold change is 0.97.
Then `CC(=O)Nc1ccn(Cc2c(F)cccc2Cl)n1`, with 1.2.
As for `OCCNc1nc2ccccc2[nH]1`, the fold change was 1.02.
Take `CC1(C)CC(=O)C(C2c3ccccc3S(=O)(=O)c3ccccc32)C(=O)C1`: the fold change is 1.19.
Turning to `CC(C)C(=O)Nc1c(C(=O)c2ccc(F)cc2)oc2ccccc12`, the fold change was 0.89.
Then `COc1ccc(-c2csc(NC(=O)CCCc3cccs3)n2)cc1`, with 0.87.
Turning to `O=C(N/N=C/c1cc2c(cc1Br)OCO2)C1COc2ccccc2O1` (stereo unspecified), the fold change was 1.55.
Regarding `Fc1ccccc1N=C1Nc2cccc3cccc1c23`, the fold change was 0.99.
Take `Cc1ccc(C(=O)NCCNC(=O)c2ccccc2)cc1`: the fold change was 1.15.
Consider `CCc1ccc2oc(-c3ccc(N)cc3)nc2c1`, for which the fold change was 5.55 (active).
For the compound `CC1CN(CCCOc2ccccc2-c2ccccc2)CC(C)O1` (stereo unspecified), the fold change is 1.16.
Then `COc1ccc(-n2ncc3c(N4CCc5ccccc54)ncnc32)cc1`, with 0.87.
For `CCN1CCN(Cc2nc3c(c(=O)n(C)c(=O)n3C)n2CC(=O)c2ccccc2)CC1`, the fold change was 2.25.
Take `O=C(c1ccc2c(c1)N(Cc1ccc(F)cc1)C(=O)c1ccccc1S2(=O)=O)N1CCN(c2ccccn2)CC1`: the fold change is 0.68.
`CCOC(=O)N1CCN(Cc2nc3c(c(=O)n(C)c(=O)n3C)n2Cc2ccccc2)CC1`: the fold change was 1.26.
Then `CCn1c(/C=C/c2ccc([N+](=O)[O-])o2)nc2ccccc2c1=O`, with 4.02 (active).
In the case of `COn1c(-c2ccc(Cl)cc2Cl)nc2ncccc21`, the fold change is 1.29.
Then `Cc1nnc(SCCCCSc2nnc(C)c(=O)[nH]2)[nH]c1=O`, with 1.03; and `CCOc1ccc2nc(SC(CC)C(=O)Nc3cc(C)on3)sc2c1` (stereo unspecified), with 0.94; and `OCCC1CN(Cc2ccc3nsnc3c2)CCN1C1CCCC1` (stereo unspecified), with 5.55 (active).
With `C/C(=N\Nc1nc2ccccc2[nH]1)c1cccs1`, the fold change was 5.42 (active).
In the case of `C=CCN(C(=O)c1cc(C)cc(C)c1)C1(C(=O)Nc2ccccc2)CCN(C(C)C)CC1`, the fold change is 0.87.
Take `O=C(c1cccc(C(=O)N2CCc3ccccc32)n1)N1CCc2ccccc21`: the fold change was 0.82.
Turning to `CC(C)CCN1CCN(Cc2ccc(C(F)(F)F)cc2)CC1CCO` (stereo unspecified), the fold change is 0.9.
